Data taken from PubChem BioAssay (EPA / NIEHS).
Where “and” joins values, the source holds several entries; their conditions need not be identical. Identical values can stand only once. Records with an inconclusive call do not appear. Where a structure was tested more than once in an assay, its records may differ in their call. Calls of active or inactive are those of the source. Rule for the calls, unless noted: active = hit-call score of the fitted dose curve at least 0.9, where 1 is the maximum; inconclusive = response in the unintended direction; inactive = score below 0.9.

tested on: not listed separately; assay: STM_H9_OrnCyssISnorm_ratio: Stemina devTOX quickPredict H9 human embryonic stem cell (hESC)-based Assay for Ornithine (ORN):Cystine (CYSS) Ratio (AID 2283714)
How it was run: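 H9 hESC, 72h, q24h re-dose; last-day media → acetonitrile deproteinization → UPLC-HRMS. ORN:CYSS ratio from isotope-normalized EIC areas, vs 0.1% DMSO; MTX references on each plate.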

Compound	AC50	outcome
COC(=O)N(OC)c1ccccc1COc1ccn(-c2ccc(Cl)cc2)n1	0.806 µM (active)	–
C#CCOS(=O)OC1CCCCC1Oc1ccc(C(C)(C)C)cc1 (stereo not given)	2.89 µM (active)	–
CO/C=C(/C(=O)OC)c1ccccc1Oc1cc(Oc2ccccc2C#N)ncn1	–	inactive
COC(=O)c1ccccc1C(=O)OC	–	inactive
CCON=C(CC)C1=C(O)CC(c2c(C)cc(C)cc2C)CC1=O (stereo not given)	–	inactive
CCc1nn(C)c(C(=O)NCc2ccc(C(C)(C)C)cc2)c1Cl	1.55 µM (active)	–
CCOC(=O)CC(SP(=S)(OC)OC)C(=O)OCC (stereo not given)	80.9 µM (active)	–

read-out: not listed separately; assay: CEETOX_H295R_MTT_cell_viability: Viability Assessment in the CeeTox HT-H295R MTT Assay (AID 2283718; active = hit-call score of the fitted dose curve at least 0.9, where 1 is the maximum; inactive = score below 0.9)
How it was run: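 H295R cells prestimulated 48 h with 10 uM forskolin, then exposed 48 h to test chemical (0.1% DMSO final). Viability by MTT (0.5 mg/ml, 4 h, 37 C), absorbance 570/650 nm; percent change versus DMSO, bidirectional fit.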

Compound	outcome
CCOP(=S)(OCC)SCn1c(=O)oc2cc(Cl)ccc21	inactive
Cc1c(F)c(F)c(COC(=O)C2C(/C=C(\Cl)C(F)(F)F)C2(C)C)c(F)c1F (stereo not given)	inactive
Cc1cc(Cl)ccc1OCC(=O)O	inactive
Oc1ccccc1-c1ccccc1	inactive
COC(=O)c1ccccc1C(=O)OC	inactive
CC(C)Oc1cc(-n2nc(C(C)(C)C)oc2=O)c(Cl)cc1Cl	inactive
N#CC(CCc1ccc(Cl)cc1)(Cn1cncn1)c1ccccc1 (stereo not given)	inactive
CCOc1cc(Oc2ccc(C(F)(F)F)cc2Cl)ccc1[N+](=O)[O-]	inactive
CCON=C(CC)C1=C(O)CC(c2c(C)cc(C)cc2C)CC1=O (stereo not given)	inactive
CC1=C(C(=O)Nc2ccccc2)SCCO1	inactive
CCOC(=O)CC(SP(=S)(OC)OC)C(=O)OCC (stereo not given)	inactive

tested on: not listed separately; assay: Tanguay_ZF_120hpf_ActivityScore_legacy: (Legacy) Oregon State University Tanguay Lab 120 Hour Post-fertilization zebrafish Assay Score for Activity (AID 2283742);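 for AC50: dechorionated Tropical 5D wild-type zebrafish embryos held singly per well; static exposure from 6 hpf until 120 hpf at 28 °C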
How it was run: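 In this whole-embryo screen, dechorionated zebrafish were exposed from 6 hpf until 120 hpf at 28C under a 0.64% DMSO vehicle. Developmental malformations and death were recorded by brightfield microscopy as binary endpoints.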

Compound	outcome	AC50
CCOP(=S)(OCC)SCn1c(=O)oc2cc(Cl)ccc21	inactive	–
Cc1c(F)c(F)c(COC(=O)C2C(/C=C(\Cl)C(F)(F)F)C2(C)C)c(F)c1F (stereo not given)	–	20.9 µM (active)
O=C(O)c1nc(Cl)ccc1Cl	inactive	–
Cc1cc(Cl)ccc1OCC(=O)O	inactive	–
CC(Oc1ccc(Cl)cc1Cl)C(=O)O (stereo not given)	inactive	–
COC(=O)C=C(C)OP(=O)(OC)OC	inactive	–
COC(=O)N(OC)c1ccccc1COc1ccn(-c2ccc(Cl)cc2)n1	–	0.409 µM (active)
C#CCOS(=O)OC1CCCCC1Oc1ccc(C(C)(C)C)cc1 (stereo not given)	inactive	–
CO/C=C(/C(=O)OC)c1ccccc1Oc1cc(Oc2ccccc2C#N)ncn1	inactive	9.41 µM (active) and 2.03 µM (active)
Oc1ccccc1-c1ccccc1	–	45.8 µM (active)
COC(=O)c1ccccc1C(=O)OC	inactive	–
CC(C)Oc1cc(-n2nc(C(C)(C)C)oc2=O)c(Cl)cc1Cl	inactive	–
CNC(=O)ON=CC(C)(C)SC	–	0.00317 µM (active)
Fc1ccc(Oc2ccnc3cc(Cl)cc(Cl)c23)cc1	inactive	–
N#CC(CCc1ccc(Cl)cc1)(Cn1cncn1)c1ccccc1 (stereo not given)	inactive	–
CCOc1cc(Oc2ccc(C(F)(F)F)cc2Cl)ccc1[N+](=O)[O-]	inactive	–
COc1cnc(OC)n2nc(NS(=O)(=O)c3c(OCC(F)F)cccc3C(F)(F)F)nc12	inactive	–
CCON=C(CC)C1=C(O)CC(c2c(C)cc(C)cc2C)CC1=O (stereo not given)	inactive	–
CCc1nn(C)c(C(=O)NCc2ccc(C(C)(C)C)cc2)c1Cl	–	2.81 µM (active)
CC1=C(C(=O)Nc2ccccc2)SCCO1	–	47.7 µM (active)
CCCN(CCC)c1c([N+](=O)[O-])cc(S(N)(=O)=O)cc1[N+](=O)[O-]	inactive	–
COP(N)(=O)SC (stereo not given)	inactive	–
CCOC(=O)CC(SP(=S)(OC)OC)C(=O)OCC (stereo not given)	–	29.2 µM (active)
CC(C)C1(C)N=C(c2nc3ccccc3cc2C(=O)O)NC1=O (stereo not given)	inactive	–
C=CCC1=C(C)[C@@H](OC(=O)[C@@H]2[C@@H](C=C(C)C)C2(C)C)CC1=O	inactive	–
CS/C(C)=N/OC(=O)N(C)SN(C)C(=O)O/N=C(\C)SC	inactive	–
O=C(Nc1ccccc1)Nc1ccnc(Cl)c1	–	38.6 µM (active)

tested on: chicken Androgen Receptor (AR), gene 422165; assay: ATG_chAR_XSP1: Attagene TRANS-FACTORIAL Multi-Species (XSP1) HepG2 Assay for chicken Androgen Receptor (AR) (AID 2283768)
How it was run: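 Reporter mRNA read by RT-PCR with fluorescent labelling and capillary electrophoresis 24 h after chemical dosing of transiently transfected HepG2 cells. Chicken AR-Gal4 chimera, partially stimulated with 3 nM 6-alpha-fluorotestosterone; activity fitted upward relative to DMSO.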

Compound	outcome	AC50
COC(=O)N(OC)c1ccccc1COc1ccn(-c2ccc(Cl)cc2)n1	inactive	–
CO/C=C(/C(=O)OC)c1ccccc1Oc1cc(Oc2ccccc2C#N)ncn1	inactive	–
CC(C)Oc1cc(-n2nc(C(C)(C)C)oc2=O)c(Cl)cc1Cl	–	18 µM (active)
CCCN(CCC)c1c([N+](=O)[O-])cc(S(N)(=O)=O)cc1[N+](=O)[O-]	–	59.5 µM (active)
